Compounds with a hit are over-represented: about 1.7% of the library has one in this group of screens.
HDAC3 inhib = blocks human histone deacetylase 3 | recombinant HDAC3, fluorogenic peptide/trypsin coupled, fluorescence | O15379 | inhibition, % at 8.3 µM | 0.15% of 320,000 active; in the data active = inhibition above about 26%, passing the limit was not always enough
HTR2A ag = mouse HTR2A agonism via beta-arrestin recruitment | CHO-K1 mHTR2A beta-arrestin complementation, luminescence; percent of 30 µM serotonin response | P35363 | AID 624169 | 0.66% of 360,000 active | activation, % at 7.6 µM;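 active = activation above a run cutoff, the mean activation of all tested compounds plus 3 SD, cut at about 14% in these data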
Target sequence (P35363 whole entry, looked up): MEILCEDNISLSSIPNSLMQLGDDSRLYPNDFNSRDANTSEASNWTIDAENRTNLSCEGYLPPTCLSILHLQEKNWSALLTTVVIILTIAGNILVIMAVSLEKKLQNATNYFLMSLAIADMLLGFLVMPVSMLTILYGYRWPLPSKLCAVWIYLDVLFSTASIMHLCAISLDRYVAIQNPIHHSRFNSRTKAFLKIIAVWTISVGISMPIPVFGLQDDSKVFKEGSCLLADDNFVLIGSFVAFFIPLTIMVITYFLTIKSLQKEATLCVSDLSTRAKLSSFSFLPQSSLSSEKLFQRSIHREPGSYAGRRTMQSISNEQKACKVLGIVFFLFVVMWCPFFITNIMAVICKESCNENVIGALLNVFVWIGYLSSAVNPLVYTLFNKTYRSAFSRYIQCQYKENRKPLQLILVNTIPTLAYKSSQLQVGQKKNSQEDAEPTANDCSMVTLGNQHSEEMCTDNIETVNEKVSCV
LANA-H2B inh = blocks KSHV LANA binding to histone H2A/H2B; Q9QR71; cell-free LANA-H2A/H2B peptide, fluorescence polarization; inhibition, % (test concentration not listed); 0.6% of 320,000 active; AID 2629; in the data active = inhibition mostly above about 10%, no sharp cut-off; inactive = mostly below about 6.7%
CTSL1 counter = blocks F. hepatica cathepsin L1 in PFM18AAP counter-screen | recombinant F. hepatica cathepsin L1, Z-Leu-Arg-MCA fluorescence | inhibition, % at 5.96 µM | 0.49% of 300,000 active | AID 1906;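 active = inhibition above the mean of all tested compounds plus 3 SD, set per screening campaign, cut at about 17% in these data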
Each line names hits and unclear results; the compound was inactive in the other large screens.

O=C(CN1CCCCC1)Nc1cccc(Oc2ccccc2)c1	none
Cc1ccc(NC(=O)NNC(=O)C2CC(c3cccs3)=NO2)cc1 (configuration not stated)	none
COc1ccc(OC)c(S(=O)(=O)N2CCC(C(=O)Nc3cccc(C)c3C)CC2)c1	none
COc1cc2c(cc1OC)-c1cc(OCc3ccccc3Cl)nc(=O)n1CC2	HTR2A ag 19
C=CCn1c(C)nnc1SCC(=O)Nc1oc(C)c2c(C)n[nH]c(=O)c12	CTSL1 counter 18
Cc1cc(OCC(=O)NC2CC2)c2c(C)cc(=O)oc2c1	LANA-H2B inh 13
Cc1ccc(NC(=O)CN(C)C(=O)Cn2ncc(Cl)c(Cl)c2=O)cc1	LANA-H2B inh active
Cc1cccc(OCC(=O)Nc2nnc(S(=O)(=O)N3CCCCC3)s2)c1	none
COc1ccc(C)cc1NC(=O)CN1C(=O)COc2ccc(C)cc21	none
O=C(/C=C/c1ccccc1)Nc1ncn[nH]1	LANA-H2B inh 14
Cc1ccc(S(=O)(=O)Cc2ccc([N+](=O)[O-])cc2)cc1	LANA-H2B inh 15.8
O=C(NN1C(=O)/C(=C/c2ccc(O)cc2)SC1=S)c1cccc(O)c1	CTSL1 counter 20
O=C(CCc1nnc(CCC2CCCCC2)o1)NCCn1cccn1	LANA-H2B inh 15
COc1ccc(Cl)cc1C(=O)N1CCN(Cc2ccc3c(c2)OCO3)CC1	LANA-H2B inh 14
COc1ccc(-c2ccc(CN3C(C)C(=O)N(Cc4cn(Cc5ccco5)nn4)CCS3(=O)=O)cc2)cc1 (configuration not stated)	none (no result: HDAC3 inhib, LANA-H2B inh, CTSL1 counter)
CCN(CC)CCN1C(=O)C(O)=C(C(=O)c2ccc(C)o2)C1c1ccccn1 (configuration not stated)	LANA-H2B inh 16 (no result: HTR2A ag)
COc1ccc(C2(c3ccc(OC)cc3)NC(=O)N(CC(=O)NC3(C#N)CCCC3)C2=O)cc1	none (no result: CTSL1 counter)
Cc1ccc(C23CC4CC(CC(NC(=O)NN)(C4)C2)C3)cc1	CTSL1 counter 28
CS(=O)(=O)c1cccc(C(=O)Oc2ccccc2)c1	LANA-H2B inh 38
Cc1ccc(Oc2ccc(NC(=O)c3ccco3)cc2)cc1	none
Cc1ccc(NC(=O)COC(=O)C(CC(C)C)N2C(=O)C3CC=CCC3C2=O)c(C)c1 (configuration not stated)	CTSL1 counter 17
COc1cccc(N2CCN(Cc3cccnc3)CC2)c1	none
CCCCNC(=O)OCCNC(=O)Oc1cccc(C)c1	CTSL1 counter 45
O=C(N/C(=C\c1ccc([N+](=O)[O-])cc1)C(=O)N1CCCCC1)c1ccccc1	LANA-H2B inh 13
Cc1ccc(C2(c3ccccc3)NC(=O)N(CC(=O)N(C)C3CCS(=O)(=O)C3)C2=O)cc1C (configuration not stated)	LANA-H2B inh 16.0 (no result: CTSL1 counter)
O=C(Cc1ccc(NC(=O)C2CCCN(C(=O)C3CCCCC3)C2)cc1)Nc1ccc(C(=O)N2CCOCC2)cc1 (configuration not stated)	none (no result: HDAC3 inhib, LANA-H2B inh, CTSL1 counter)
Cc1cccc(C)c1NC(=O)CN(C)C(=O)[C@H](C)NC(=O)c1ccco1	none (no result: CTSL1 counter)
COc1ccc(OC(=O)c2cccc(S(=O)(=O)N3CC(C)OC(C)C3)c2)cc1 (configuration not stated)	none (no result: HDAC3 inhib, LANA-H2B inh, CTSL1 counter)
NC(=S)N=Nc1c(O)n(Cc2ccccc2)c2ccccc12	none
O=C1N=C(N2CCOCC2)S/C1=C\c1ccc(-c2ccccc2Cl)o1	none (no result: HDAC3 inhib, LANA-H2B inh)
C#CCN(C[C@H]1[C@H](OC(=O)NCc2ccco2)[C@H](OC(=O)NCc2ccco2)C[C@@H](C(=O)OC)[C@H]1C(=O)OC)S(=O)(=O)c1ccc(C)cc1	none (no result: HDAC3 inhib, LANA-H2B inh, CTSL1 counter)
O=C(Nc1cccnc1)c1cc(-c2ccccc2)on1	none
CC(C)(C)OC(=O)C[C@H]1C/C=C\C[C@H](CC(=O)N[C@H](CO)Cc2ccccc2)C(=O)N2CCC[C@H]2COC1=O	none (no result: CTSL1 counter)
COc1ccc(C(=O)N[C@H](C(=O)NCc2ccco2)C(C)C)cc1	CTSL1 counter 19
O=C(NCc1ccccc1)C1CCN(S(=O)(=O)c2ccc(N3CCCC3=O)cc2)CC1	CTSL1 counter 17.2
COc1ccc(C(Cl)=C(c2ccc(OC)cc2)c2ccc(OC)cc2)cc1	LANA-H2B inh 39
CC(C)CCNC(=O)[C@H](CC(C)C)NC(=O)[C@H]1O[C@@H]1C(=O)O	CTSL1 counter 111 (no result: HTR2A ag)
CN(C)S(=O)(=O)c1ccc(NC(=O)CN2CCN(c3ccccn3)CC2)cc1	none
CC1=C(C(N)=O)C(c2ccc(Br)cc2)n2nc(CCCO)nc2N1 (configuration not stated)	LANA-H2B inh 16
CCOC(=O)N1CCN(c2cc(NCCC(=O)O)c3c4c(onc24)-c2ccccc2C3=O)CC1	LANA-H2B inh 36.6, CTSL1 counter 21.3
Cc1ccc(-c2cc([C@H]3[C@@H]4C=CCC[C@@]4(C)C(=O)N3Cc3ccccc3)ccc2F)cc1	none
Cc1cccc(N2CCN(S(=O)(=O)c3ccc4c(c3)CCN4C(=O)CCC(=O)O)CC2)c1C	HTR2A ag 17.7
CC1=C(C(N)=O)C(c2ccccc2F)n2nc(CCCO)nc2N1 (configuration not stated)	none
Clc1ccc(OCCN2CCOCC2)cc1Cl	LANA-H2B inh 17
Cn1nc(CC(=O)NC2CCCCCCCCCCC2)c2ccccc2c1=O	none
CCOC(=O)c1cc(OC(=O)c2ccccc2Br)n(-c2ccccc2)n1	LANA-H2B inh 17
O=C(NC(=S)Nc1cccc(NC(=S)NC(=O)c2ccccc2)c1)c1ccccc1	none (no result: HDAC3 inhib, LANA-H2B inh, CTSL1 counter)
COC(=O)c1ccc(CC2(C)C(=O)Nc3ccc(-c4cccc(C(F)(F)F)c4)cc32)o1 (configuration not stated)	none (no result: HDAC3 inhib, LANA-H2B inh, CTSL1 counter)
O=C(N[C@H](CO)Cc1ccccc1)[C@H]1O[C@@H](n2ccc(=O)[nH]c2=O)[C@H](O)[C@@H]1O	none (no result: HDAC3 inhib, LANA-H2B inh, CTSL1 counter)
Cc1nc2c(C)cccn2c1/C(O)=C1\C(=O)C(=O)N(CCN(C)C)C1c1ccccc1 (configuration not stated)	LANA-H2B inh 12
COc1ccccc1C1c2[nH]c3ccccc3c2CCN1Cc1ccc(NC(C)=O)s1 (configuration not stated)	none
O=C(N=C1SC2CS(=O)(=O)CC2N1c1ccc(F)cc1)C1CC1 (configuration not stated)	LANA-H2B inh 16
Cc1ccc(C)c(OCCCC(=O)O)c1	CTSL1 counter 17 (no result: HDAC3 inhib)
Cc1nc2c(cnn2CCO)c(=O)[nH]1	none (no result: HDAC3 inhib, LANA-H2B inh, CTSL1 counter)
Cc1ccc(C2/C(=C(\O)c3c(C)nc4c(C)cccn34)C(=O)C(=O)N2CCN(C)C)o1 (configuration not stated)	none (no result: HDAC3 inhib, LANA-H2B inh, CTSL1 counter)
CC(C)c1ccc(NC(=O)Cc2ccc(NC3=NC4CS(=O)(=O)CC4S3)cc2)cc1 (configuration not stated)	none
CC(C)c1cc(-c2cc(-c3ccc(Cl)cc3)on2)nc(NCC2CC2)n1	none
CN(C)c1ccc(-c2cc([C@H]3[C@@H]4C=CCC[C@@]4(C)C(=O)N3Cc3ccccc3)ccc2F)cc1	LANA-H2B inh 14
CCC(C)C(NC(=O)OC(C)(C)C)C(=O)NCc1ccco1 (configuration not stated)	CTSL1 counter 20
CCCCC/C=C\C[C@H](O)/C=C/c1cccc(C[C@H](O)CCCCO)n1	CTSL1 counter 41
Nc1cc(N)nc(SCC(=O)Nc2ccccc2N2CCOCC2)n1	LANA-H2B inh 14.5
COc1ccc(C)cc1NC(=O)c1cc2ccccc2o1	CTSL1 counter 33
O=C(Oc1ccc(=O)n(-c2ccccc2)n1)c1cccc(Cl)c1	HDAC3 inhib 44
Cc1nn(C(C)C)c(C)c1CN1CCC(C(=O)Nc2cccc(-c3cccc(F)c3)c2)CC1	none
Cc1cc(C(=O)COc2ccc(C#N)cc2)c(C)n1CC1CCCO1 (configuration not stated)	none (no result: CTSL1 counter)
